# In PubChem BioAssay (NCI):
# Compounds without any hit were thinned out: in the full panel of roughly 79,000, 15% have a hit. Values without a mark were called inactive. Calls of active or inactive are those of the source. Cut-off read from the data, not from the text of the source: active = growth inhibition above about 70%; inactive = the rest.
# Legend:
# [1] = NCI Yeast Anticancer Drug Screen. Data for the rad52 strain (AID 147);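 note: 0% = growth of vehicle-treated control cultures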; settings: S. cerevisiae rad52 mutant growth inhibition, active compounds read high
# Procedure, shortened: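 Measured: yeast growth inhibition. System: strain with a defined DNA damage repair alteration. Reference: vehicle-treated control cultures.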
# [2] = NCI Yeast Anticancer Drug Screen. Data for the wt1 strain (AID 149);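 note: 0% = growth of vehicle-treated wt1 cultures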; settings: S. cerevisiae wt1 strain (SPY 50644) growth inhibition, active compounds read high
# Procedure, shortened: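 Vehicle-normalised growth inhibition; strain wt1; compound exposure.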
# [3] = NCI Yeast Anticancer Drug Screen. Data for the rad50EPP+ strain (AID 151);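 note: 0% = growth of vehicle-treated control cultures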; settings: S. cerevisiae rad50 mutant strain, active compounds read high
# Procedure, shortened: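 One strain with a rad50 alteration (rad50EPP+) was compound-treated, its growth then compared to that of vehicle controls.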
# [4] = NCI Yeast Anticancer Drug Screen. Data for the mgt1 strain (AID 153); settings: S. cerevisiae mgt1 mutant growth inhibition, active compounds read high
# Procedure, shortened: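 After exposure of the mgt1 yeast mutant to compound, growth was measured and reported as inhibition compared with vehicle controls.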
# [5] = NCI Yeast Anticancer Drug Screen. Data for the rad50 strain (AID 155);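 note: 0% = growth of vehicle-only cultures of the same strain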; settings: S. cerevisiae rad50 strain growth inhibition, active compounds read high
# Procedure, shortened: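 A DNA repair-deficient yeast mutant serves as the test organism; compound-induced growth inhibition is calculated against vehicle-treated cells.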
# [6] = NCI Yeast Anticancer Drug Screen. Data for the mec2-1 strain (AID 157); settings: S. cerevisiae mec2-1 strain, active compounds read high
# Procedure, shortened: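 Test agents were screened against the mec2-1 yeast strain, with defined DNA repair or cell cycle alteration. Growth was scored as inhibition against vehicle-only controls.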
# [7] = NCI Yeast Anticancer Drug Screen. Data for the rad14 strain (AID 159);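 note: 0% = growth of vehicle-treated control cultures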; settings: S. cerevisiae rad14 strain growth inhibition, active compounds read high
# Procedure, shortened: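 Vehicle-treated cultures served as the baseline for growth inhibition of a DNA repair-mutant yeast strain exposed to each compound.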
# [8] = NCI Yeast Anticancer Drug Screen. Data for the sgs1 mgt1 strain (AID 161);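 note: 0% = growth of cultures given vehicle only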; settings: S. cerevisiae sgs1 mgt1 strain, active compounds read high
# Procedure, shortened: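 Mutant yeast exposed to compound; growth scored against vehicle-only wells.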
# [9] = NCI Yeast Anticancer Drug Screen. Data for the CLN2oe strain (AID 163);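 note: 0% = growth of vehicle-only control cultures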; settings: S. cerevisiae CLN2oe strain, active compounds read high
# Procedure, shortened: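 Here, growth inhibition in a cell-cycle-altered yeast strain after compound exposure was quantified against vehicle control growth.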
# [10] = NCI Yeast Anticancer Drug Screen. Data for the cln2 rad14 strain (AID 165);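 note: 0% = growth equal to vehicle treated cultures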; settings: S. cerevisiae cln2 rad14 strain, active compounds read high
# Procedure, shortened: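 Growth of compound-exposed yeast (cln2 rad14 genotype) measured and expressed as inhibition relative to vehicle.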
# [11] = NCI Yeast Anticancer Drug Screen. Data for the bub3 strain (AID 167); settings: S. cerevisiae bub3 mutant strain, active compounds read high
# Procedure, shortened: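 Inhibition values come from growth of compound-treated mutant yeast normalised to vehicle-treated controls.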
# [12] = NCI Yeast Anticancer Drug Screen. Data for the wt2 strain (AID 169);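 note: 0% = growth of vehicle-treated yeast cultures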; settings: S. cerevisiae wt2 strain growth inhibition, active compounds read high
# Procedure, shortened: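 Genetically defined yeast strains from a DNA-repair/cell-cycle panel were used. Compound-exposed yeast growth was measured, and the inhibition was calculated relative to vehicle treatment.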
# [13] = NCI Yeast Anticancer Drug Screen. Data for the mlh1 strain (AID 171);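 note: 0% = growth of vehicle-treated control cultures of the same strain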; settings: S. cerevisiae mlh1 strain growth inhibition, active compounds read high
# Procedure, shortened: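 Here the genetically defined yeast mutant is grown with each compound, and the extent to which its growth falls below that of vehicle-exposed cells is reported.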
# [14] = NCI Yeast Anticancer Drug Screen. Data for the sgs1 strain (AID 173);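 note: 0% = growth of vehicle-only control cultures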; settings: S. cerevisiae sgs1 mutant, active compounds read high
# Procedure, shortened: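 Relative growth inhibition, referenced to vehicle, was determined in a yeast strain with a defined alteration affecting DNA damage repair or cell cycle control after compound exposure.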
# [15] = NCI Yeast Anticancer Drug Screen. Data for the mlh1 rad18 strain (AID 175); settings: S. cerevisiae mlh1 rad18 strain growth inhibition, active compounds read high
# Procedure, shortened: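 In this whole-cell yeast screen, a strain with altered DNA damage repair is challenged with compound, and its growth is measured against matched vehicle-treated controls.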
# [16] = NCI Yeast Anticancer Drug Screen. Data for the rad18 strain (AID 177); settings: S. cerevisiae rad18 mutant growth inhibition, active compounds read high
# Procedure, shortened: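 Screen uses a yeast strain with a defined lesion in DNA damage repair; compound effect is read as loss of growth compared to untreated vehicle cultures.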
# [17] = at 5.0 µM (retest, dose inferred, filed as 0.5)
# [18] = at 50.0 µM (retest, dose inferred, filed as 5.0)
structure (smiles),measurement,setting,value
CC(C(=O)N1C(=O)N(C(=O)[C@H](C)C(O)c2ccccc2)[C@H](c2ccccc2)[C@H]1c1ccccc1)[C@@H](O)c1ccccc1 (stereo partly specified),growth inhibition,[1]; at 1.2 µM,-1%
same,growth inhibition,[1]; at 3.7 µM,-2%
same,growth inhibition,[1]; at 11.0 µM,11%
same,growth inhibition,[1]; at 33.0 µM,37%
same,growth inhibition,[1]; at 100.0 µM,62%
same,growth inhibition,[2]; at 1.2 µM,1%
same,growth inhibition,[2]; at 3.7 µM,-1%
same,growth inhibition,[2]; at 11.0 µM,-2%
same,growth inhibition,[2]; at 33.0 µM,17%
same,growth inhibition,[2]; at 100.0 µM,36%
same,growth inhibition,[3]; at 1.2 µM,-4%
same,growth inhibition,[3]; at 3.7 µM,-4%
same,growth inhibition,[3]; at 11.0 µM,-1%
same,growth inhibition,[3]; at 33.0 µM,-3%
same,growth inhibition,[3]; at 100.0 µM,-11%
same,growth inhibition,[4]; at 1.2 µM,-6%
same,growth inhibition,[4]; at 3.7 µM,-9%
same,growth inhibition,[4]; at 11.0 µM,4%
same,growth inhibition,[4]; at 33.0 µM,25%
same,growth inhibition,[4]; at 100.0 µM,59%
same,growth inhibition,[5]; at 1.2 µM,-7%
same,growth inhibition,[5]; at 3.7 µM,-15%
same,growth inhibition,[5]; [17],-5%
same,growth inhibition,[5]; at 11.0 µM,-9%
same,growth inhibition,[5]; at 33.0 µM,41%
same,growth inhibition,[5]; [18],39%
same,growth inhibition,[5]; at 50.0 µM,80.1% (active)
same,growth inhibition,[5]; at 100.0 µM,56%
same,growth inhibition,[6]; at 1.2 µM,-5%
same,growth inhibition,[6]; at 3.7 µM,-1%
same,growth inhibition,[6]; [17],-14%
same,growth inhibition,[6]; at 11.0 µM,8%
same,growth inhibition,[6]; at 33.0 µM,33%
same,growth inhibition,[6]; [18],51%
same,growth inhibition,[6]; at 50.0 µM,73.2% (active)
same,growth inhibition,[6]; at 100.0 µM,55%
same,growth inhibition,[7]; at 1.2 µM,-7%
same,growth inhibition,[7]; at 3.7 µM,-12%
same,growth inhibition,[7]; at 11.0 µM,1%
same,growth inhibition,[7]; at 33.0 µM,15%
same,growth inhibition,[7]; at 100.0 µM,36%
same,growth inhibition,[8]; [17],-12%
same,growth inhibition,[8]; [18],38%
same,growth inhibition,[8]; at 50.0 µM,83.4% (active)
same,growth inhibition,[9]; at 1.2 µM,-11%
same,growth inhibition,[9]; at 3.7 µM,-13%
same,growth inhibition,[9]; at 11.0 µM,12%
same,growth inhibition,[9]; at 33.0 µM,36%
same,growth inhibition,[9]; at 100.0 µM,51%
same,growth inhibition,[10]; [17],71% (active)
same,growth inhibition,[10]; [18],59%
same,growth inhibition,[10]; at 50.0 µM,77.2% (active)
same,growth inhibition,[11]; at 1.2 µM,-4%
same,growth inhibition,[11]; at 3.7 µM,-3%
same,growth inhibition,[11]; [17],-27%
same,growth inhibition,[11]; at 11.0 µM,5%
same,growth inhibition,[11]; at 33.0 µM,23%
same,growth inhibition,[11]; [18],90% (active)
same,growth inhibition,[11]; at 50.0 µM,84.2% (active)
same,growth inhibition,[11]; at 100.0 µM,48%
same,growth inhibition,[12]; at 1.2 µM,-8%
same,growth inhibition,[12]; at 3.7 µM,-7%
same,growth inhibition,[12]; at 11.0 µM,4%
same,growth inhibition,[12]; at 33.0 µM,41%
same,growth inhibition,[12]; at 100.0 µM,62%
same,growth inhibition,[13]; at 1.2 µM,-3%
same,growth inhibition,[13]; at 3.7 µM,-4%
same,growth inhibition,[13]; at 11.0 µM,14%
same,growth inhibition,[13]; at 33.0 µM,45%
same,growth inhibition,[13]; at 100.0 µM,57%
same,growth inhibition,[14]; at 1.2 µM,-2%
same,growth inhibition,[14]; at 3.7 µM,2%
same,growth inhibition,[14]; at 11.0 µM,30%
same,growth inhibition,[14]; at 33.0 µM,65%
same,growth inhibition,[14]; at 100.0 µM,70% (active)
same,growth inhibition,[15]; [17],7%
same,growth inhibition,[15]; [18],37%
same,growth inhibition,[15]; at 50.0 µM,82.2% (active)
same,growth inhibition,[16]; at 1.2 µM,0%
same,growth inhibition,[16]; at 3.7 µM,6%
same,growth inhibition,[16]; at 11.0 µM,25%
same,growth inhibition,[16]; at 33.0 µM,45%
same,growth inhibition,[16]; at 100.0 µM,53%
COc1ccc(/C(C)=N/OC(=O)c2c(-c3ccccc3Cl)noc2C)cc1CN1CCOCC1,growth inhibition,[1]; at 1.2 µM,21%
same,growth inhibition,[1]; at 3.7 µM,23%
same,growth inhibition,[1]; at 11.0 µM,19%
same,growth inhibition,[1]; at 33.0 µM,34%
same,growth inhibition,[1]; at 100.0 µM,75% (active)
same,growth inhibition,[2]; at 1.2 µM,-7%
same,growth inhibition,[2]; at 3.7 µM,-10%
same,growth inhibition,[2]; at 11.0 µM,-14%
same,growth inhibition,[2]; at 33.0 µM,-7%
same,growth inhibition,[2]; at 100.0 µM,39%
same,growth inhibition,[3]; at 1.2 µM,-36%
same,growth inhibition,[3]; at 3.7 µM,-39%
same,growth inhibition,[3]; at 11.0 µM,-41%
same,growth inhibition,[3]; at 33.0 µM,-32%
same,growth inhibition,[3]; at 100.0 µM,-27%
same,growth inhibition,[4]; at 1.2 µM,-3%
same,growth inhibition,[4]; at 3.7 µM,-5%
same,growth inhibition,[4]; at 11.0 µM,0%
same,growth inhibition,[4]; at 33.0 µM,36%
same,growth inhibition,[4]; at 100.0 µM,87% (active)
same,growth inhibition,[5]; at 1.2 µM,-39%
same,growth inhibition,[5]; at 3.7 µM,-28%
same,growth inhibition,[5]; [17],63%
same,growth inhibition,[5]; at 11.0 µM,-20%
same,growth inhibition,[5]; at 33.0 µM,21%
same,growth inhibition,[5]; [18],88% (active)
same,growth inhibition,[5]; at 50.0 µM,64.7%
same,growth inhibition,[5]; at 100.0 µM,70% (active)
same,growth inhibition,[6]; at 1.2 µM,-25%
same,growth inhibition,[6]; at 3.7 µM,2%
same,growth inhibition,[6]; [17],68%
same,growth inhibition,[6]; at 11.0 µM,-12%
same,growth inhibition,[6]; at 33.0 µM,7%
same,growth inhibition,[6]; [18],98% (active)
same,growth inhibition,[6]; at 50.0 µM,14.3%
same,growth inhibition,[6]; at 100.0 µM,50%
same,growth inhibition,[7]; at 1.2 µM,-8%
same,growth inhibition,[7]; at 3.7 µM,-17%
same,growth inhibition,[7]; at 11.0 µM,-20%
same,growth inhibition,[7]; at 33.0 µM,45%
same,growth inhibition,[7]; at 100.0 µM,91% (active)
same,growth inhibition,[8]; [17],-16%
same,growth inhibition,[8]; [18],98% (active)
same,growth inhibition,[8]; at 50.0 µM,74.4% (active)
same,growth inhibition,[9]; at 1.2 µM,-12%
same,growth inhibition,[9]; at 3.7 µM,-7%
same,growth inhibition,[9]; at 11.0 µM,8%
same,growth inhibition,[9]; at 33.0 µM,17%
same,growth inhibition,[9]; at 100.0 µM,60%
same,growth inhibition,[10]; [17],46%
same,growth inhibition,[10]; [18],97% (active)
same,growth inhibition,[10]; at 50.0 µM,45.8%
same,growth inhibition,[11]; at 1.2 µM,-6%
same,growth inhibition,[11]; at 3.7 µM,-7%
same,growth inhibition,[11]; [17],17%
same,growth inhibition,[11]; at 11.0 µM,-18%
same,growth inhibition,[11]; at 33.0 µM,5%
same,growth inhibition,[11]; [18],97% (active)
same,growth inhibition,[11]; at 50.0 µM,58.8%
same,growth inhibition,[11]; at 100.0 µM,50%
same,growth inhibition,[12]; at 1.2 µM,-18%
same,growth inhibition,[12]; at 3.7 µM,-27%
same,growth inhibition,[12]; at 11.0 µM,-21%
same,growth inhibition,[12]; at 33.0 µM,-7%
same,growth inhibition,[12]; at 100.0 µM,65%
same,growth inhibition,[13]; at 1.2 µM,-22%
same,growth inhibition,[13]; at 3.7 µM,-16%
same,growth inhibition,[13]; at 11.0 µM,-27%
same,growth inhibition,[13]; at 33.0 µM,14%
same,growth inhibition,[13]; at 100.0 µM,85% (active)
same,growth inhibition,[14]; at 1.2 µM,-30%
same,growth inhibition,[14]; at 3.7 µM,-29%
same,growth inhibition,[14]; at 11.0 µM,-19%
same,growth inhibition,[14]; at 33.0 µM,30%
same,growth inhibition,[14]; at 100.0 µM,78% (active)
same,growth inhibition,[15]; [17],53%
same,growth inhibition,[15]; [18],85% (active)
same,growth inhibition,[15]; at 50.0 µM,57.4%
